About 83,000 compounds went through this panel and 20% of them were active in at least one assay; those are over-represented in the sample as a whole.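 Each cell line was grown in a 96-well plate and treated with one concentration of compound for 48 hours. Values below 10 were considered active.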 A number with no mark means an inactive call. The source made the active and inactive calls.
Each compound was assayed on OVCAR-3 ovarian (assay: NCI-60 one-dose screen, 48 h (100 = growth as untreated, 0 = no growth, -100 = all killed)). Conditions: 10 µM unless noted.

| Structure (SMILES) | growth |
| --- | --- |
| CCOC(=O)/C(C#N)=C\c1c[nH]c2ccccc12 | 103% |
| CC(=O)N(C)N=Nc1ccc(C)cc1 | 103% |
| COc1cc(C(=O)N2CCN(c3ccccc3)CC2)c2ccccc2n1 | -33.5% (active) |
| CCOC(=O)c1ccc(NC(=O)Nc2nccs2)cc1 | -48.8% (active) |
| CCCCCCCCCCCCSC1=C(Cl)C(=O)C(OC)=C(OC)C1=O | 38.8% |
| Cc1ccc(N2C(=O)c3cccc4c(N)c(S(=O)(=O)O)cc(c34)C2=O)cc1 | 121% |
| S=C=Nc1ccc2ccccc2c1 | 114% |
| Oc1cccnc1CN1CCCC1 | 117% |
| O=C1C=C(c2ccccc2)C(O)(c2ccccc2)C1 (centres undefined) | 112% |
| Cc1cc(C)cc(OCC(=O)O)c1 | 124% |
| NNC(=O)N/N=C1\C(=O)N(c2nccs2)C(=O)C(=O)C1c1nc2ccccc2s1 (centres undefined) | 102% |
| O=[N+]([O-])c1c(O)c(CNCCCO)cc(CNCCCO)c1O | 152% |
| O=C1Nc2ccccc2/C1=C\c1ccccc1O | 89.3% |
| Cc1cccc(-[n+]2noc(N)n2)c1 | 77% |
| O=S(Cc1ccccc1)/C(=C/NC(=S)Nc1cc(Cl)ccc1Cl)c1ccccc1 (centres undefined) | 110% |
| CCNC(=O)OCCc1c2ccccc2nc2ccccc12 | 109% |
| CCCCn1cnc2c(=O)[nH]cnc21 | 113% |
| Cc1cc(CC(=O)NCCO)n(CCO)c(=O)c1 | 106% |
| CCCCCCCCCCC(=O)CCCCCCCCCC | 118% |

From PubChem BioAssay (NCI)
